Among the data in ChEMBL document CHEMBL1961873, “Compounds: GSK PKIS; Assays: Nanosyn kinase panel” (2012) are inhibition values, retold here.

The target of assay [1] is T1, Serine/threonine-protein kinase Nek9 (Homo sapiens) (UniProt Q8TD19).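 Note: each value is a mean percent inhibition of NEK9.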
T1 sequence (whole entry): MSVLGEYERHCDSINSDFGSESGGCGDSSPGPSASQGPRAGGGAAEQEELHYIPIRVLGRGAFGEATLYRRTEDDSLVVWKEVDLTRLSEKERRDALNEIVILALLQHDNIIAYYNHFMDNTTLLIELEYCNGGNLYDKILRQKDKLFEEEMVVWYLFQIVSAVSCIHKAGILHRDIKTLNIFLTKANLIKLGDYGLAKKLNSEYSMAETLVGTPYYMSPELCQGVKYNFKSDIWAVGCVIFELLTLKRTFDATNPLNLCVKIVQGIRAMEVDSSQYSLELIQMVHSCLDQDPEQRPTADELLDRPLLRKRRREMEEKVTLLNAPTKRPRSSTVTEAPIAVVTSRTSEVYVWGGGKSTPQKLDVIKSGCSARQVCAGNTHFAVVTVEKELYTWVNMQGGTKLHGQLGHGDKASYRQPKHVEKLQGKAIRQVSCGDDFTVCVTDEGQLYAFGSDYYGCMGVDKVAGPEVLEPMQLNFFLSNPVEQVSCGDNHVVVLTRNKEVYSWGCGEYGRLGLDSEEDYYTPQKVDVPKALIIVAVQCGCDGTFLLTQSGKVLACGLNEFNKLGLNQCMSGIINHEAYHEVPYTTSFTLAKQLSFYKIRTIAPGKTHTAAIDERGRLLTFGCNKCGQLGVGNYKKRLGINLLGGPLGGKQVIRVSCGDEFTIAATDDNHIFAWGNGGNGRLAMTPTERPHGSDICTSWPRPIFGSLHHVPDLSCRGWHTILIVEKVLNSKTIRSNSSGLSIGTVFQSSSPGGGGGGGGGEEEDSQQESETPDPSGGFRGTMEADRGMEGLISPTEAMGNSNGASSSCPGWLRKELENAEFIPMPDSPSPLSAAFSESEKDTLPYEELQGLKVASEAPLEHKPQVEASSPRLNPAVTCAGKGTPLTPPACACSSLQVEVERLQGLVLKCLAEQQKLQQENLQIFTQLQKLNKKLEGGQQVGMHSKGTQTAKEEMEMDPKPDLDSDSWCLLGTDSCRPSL
As to conditions: at 1 µM.

The target of assay [2] is Serine/threonine-protein kinase PLK1 (Homo sapiens) (UniProt P53350). As to conditions: at 0.1 µM.
Assay [3] has the same target. As to conditions: at 1 µM.
Assay [4] addresses T2, Dual specificity protein kinase TTK (Homo sapiens) (UniProt P33981).
T2 sequence (whole entry): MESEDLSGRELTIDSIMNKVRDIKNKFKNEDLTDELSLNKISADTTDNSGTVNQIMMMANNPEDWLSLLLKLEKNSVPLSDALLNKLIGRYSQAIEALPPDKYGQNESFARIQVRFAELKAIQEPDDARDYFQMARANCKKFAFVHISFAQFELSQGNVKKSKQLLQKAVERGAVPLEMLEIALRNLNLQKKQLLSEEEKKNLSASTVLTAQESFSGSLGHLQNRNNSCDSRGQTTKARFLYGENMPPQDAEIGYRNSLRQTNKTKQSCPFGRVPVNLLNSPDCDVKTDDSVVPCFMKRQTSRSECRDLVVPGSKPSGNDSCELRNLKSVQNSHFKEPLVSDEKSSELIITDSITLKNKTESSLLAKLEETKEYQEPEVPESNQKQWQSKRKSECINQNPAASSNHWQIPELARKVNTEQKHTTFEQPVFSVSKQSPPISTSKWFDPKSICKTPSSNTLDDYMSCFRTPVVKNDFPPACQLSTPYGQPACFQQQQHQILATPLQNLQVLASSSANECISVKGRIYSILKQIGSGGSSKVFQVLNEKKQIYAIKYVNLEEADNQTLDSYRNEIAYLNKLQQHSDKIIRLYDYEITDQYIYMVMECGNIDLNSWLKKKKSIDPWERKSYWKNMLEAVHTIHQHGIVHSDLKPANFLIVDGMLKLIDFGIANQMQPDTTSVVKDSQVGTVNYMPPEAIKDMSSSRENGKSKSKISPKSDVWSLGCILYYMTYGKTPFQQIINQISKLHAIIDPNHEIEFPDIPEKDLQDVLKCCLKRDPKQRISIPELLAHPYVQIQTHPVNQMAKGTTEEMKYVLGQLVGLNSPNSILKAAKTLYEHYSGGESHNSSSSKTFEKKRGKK
To be noted: at 0.1 µM.

Assay [5] deals with T3, Receptor-type tyrosine-protein kinase FLT3 (Homo sapiens), P36888 [D835Y].
T3 sequence (whole entry): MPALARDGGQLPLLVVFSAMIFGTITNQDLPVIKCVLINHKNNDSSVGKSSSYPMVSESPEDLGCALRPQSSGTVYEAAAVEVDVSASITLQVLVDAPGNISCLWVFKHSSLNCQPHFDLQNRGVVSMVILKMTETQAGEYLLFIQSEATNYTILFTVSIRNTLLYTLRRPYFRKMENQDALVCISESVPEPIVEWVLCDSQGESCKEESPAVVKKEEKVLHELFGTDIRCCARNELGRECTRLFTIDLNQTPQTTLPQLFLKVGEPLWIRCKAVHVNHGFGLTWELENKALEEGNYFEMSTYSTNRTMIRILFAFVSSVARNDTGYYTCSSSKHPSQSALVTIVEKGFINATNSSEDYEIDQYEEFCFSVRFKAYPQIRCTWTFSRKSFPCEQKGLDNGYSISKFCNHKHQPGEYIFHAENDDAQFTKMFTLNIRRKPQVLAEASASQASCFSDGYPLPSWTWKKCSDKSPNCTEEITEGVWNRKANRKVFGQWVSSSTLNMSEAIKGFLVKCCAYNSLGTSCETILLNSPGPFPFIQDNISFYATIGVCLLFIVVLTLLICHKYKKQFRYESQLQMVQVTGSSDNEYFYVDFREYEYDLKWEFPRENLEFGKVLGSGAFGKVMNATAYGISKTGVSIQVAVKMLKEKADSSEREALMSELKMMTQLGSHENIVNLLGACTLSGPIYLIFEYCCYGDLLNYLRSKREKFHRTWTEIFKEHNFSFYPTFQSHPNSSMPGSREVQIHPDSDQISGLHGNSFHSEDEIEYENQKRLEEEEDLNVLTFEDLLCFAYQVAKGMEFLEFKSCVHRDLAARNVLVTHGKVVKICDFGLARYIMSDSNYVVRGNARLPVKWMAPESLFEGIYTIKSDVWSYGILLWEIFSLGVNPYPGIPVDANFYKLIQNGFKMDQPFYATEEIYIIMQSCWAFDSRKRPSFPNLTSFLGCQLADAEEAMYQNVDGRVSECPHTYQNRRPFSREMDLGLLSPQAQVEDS
To be noted: at 1 µM.

The target of assay [6] is Vascular endothelial growth factor receptor 3 (Homo sapiens) (UniProt P35916). As to conditions: at 0.1 µM.
Sequence of Vascular endothelial growth factor receptor 3 (Homo sapiens) (P35916 whole entry): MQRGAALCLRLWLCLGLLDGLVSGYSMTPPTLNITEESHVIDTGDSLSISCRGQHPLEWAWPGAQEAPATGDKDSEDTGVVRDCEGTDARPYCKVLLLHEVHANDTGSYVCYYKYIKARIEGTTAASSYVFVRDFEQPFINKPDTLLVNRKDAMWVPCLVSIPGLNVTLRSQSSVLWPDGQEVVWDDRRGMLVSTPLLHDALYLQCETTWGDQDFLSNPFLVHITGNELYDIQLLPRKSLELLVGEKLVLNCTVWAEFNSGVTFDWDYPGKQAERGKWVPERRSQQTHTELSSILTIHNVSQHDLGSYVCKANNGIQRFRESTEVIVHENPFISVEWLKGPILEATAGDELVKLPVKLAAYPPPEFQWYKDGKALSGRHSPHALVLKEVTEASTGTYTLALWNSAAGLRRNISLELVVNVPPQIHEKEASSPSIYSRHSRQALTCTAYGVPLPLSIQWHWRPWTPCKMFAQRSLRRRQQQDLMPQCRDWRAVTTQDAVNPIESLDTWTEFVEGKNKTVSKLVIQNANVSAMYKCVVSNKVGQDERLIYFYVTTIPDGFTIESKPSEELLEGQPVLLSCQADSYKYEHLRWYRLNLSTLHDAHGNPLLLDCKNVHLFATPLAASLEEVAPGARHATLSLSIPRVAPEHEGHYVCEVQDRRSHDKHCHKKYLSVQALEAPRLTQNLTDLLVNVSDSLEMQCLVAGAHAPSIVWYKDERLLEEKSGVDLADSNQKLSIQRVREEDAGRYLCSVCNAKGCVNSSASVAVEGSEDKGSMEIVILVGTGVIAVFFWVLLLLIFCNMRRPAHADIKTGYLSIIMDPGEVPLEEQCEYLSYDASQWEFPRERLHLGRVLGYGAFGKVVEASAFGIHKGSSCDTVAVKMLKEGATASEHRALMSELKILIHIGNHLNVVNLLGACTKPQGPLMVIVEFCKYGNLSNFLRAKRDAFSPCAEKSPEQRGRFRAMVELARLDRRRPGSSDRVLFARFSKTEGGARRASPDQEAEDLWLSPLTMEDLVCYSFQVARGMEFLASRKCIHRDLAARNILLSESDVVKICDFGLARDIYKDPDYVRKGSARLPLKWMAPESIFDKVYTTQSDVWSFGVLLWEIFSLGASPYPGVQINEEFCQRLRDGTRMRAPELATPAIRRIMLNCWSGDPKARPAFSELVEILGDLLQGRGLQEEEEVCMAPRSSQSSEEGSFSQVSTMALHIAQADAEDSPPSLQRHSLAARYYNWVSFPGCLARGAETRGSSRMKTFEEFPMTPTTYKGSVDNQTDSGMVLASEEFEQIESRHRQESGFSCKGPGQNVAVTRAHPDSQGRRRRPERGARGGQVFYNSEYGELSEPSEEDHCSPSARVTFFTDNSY
Assay [7] has the same target. As to conditions: at 1 µM.
Assay [8] deals with Macrophage colony-stimulating factor 1 receptor (Homo sapiens) (UniProt P07333). To be noted: at 0.1 µM.
Sequence of Macrophage colony-stimulating factor 1 receptor (Homo sapiens) (P07333 whole entry): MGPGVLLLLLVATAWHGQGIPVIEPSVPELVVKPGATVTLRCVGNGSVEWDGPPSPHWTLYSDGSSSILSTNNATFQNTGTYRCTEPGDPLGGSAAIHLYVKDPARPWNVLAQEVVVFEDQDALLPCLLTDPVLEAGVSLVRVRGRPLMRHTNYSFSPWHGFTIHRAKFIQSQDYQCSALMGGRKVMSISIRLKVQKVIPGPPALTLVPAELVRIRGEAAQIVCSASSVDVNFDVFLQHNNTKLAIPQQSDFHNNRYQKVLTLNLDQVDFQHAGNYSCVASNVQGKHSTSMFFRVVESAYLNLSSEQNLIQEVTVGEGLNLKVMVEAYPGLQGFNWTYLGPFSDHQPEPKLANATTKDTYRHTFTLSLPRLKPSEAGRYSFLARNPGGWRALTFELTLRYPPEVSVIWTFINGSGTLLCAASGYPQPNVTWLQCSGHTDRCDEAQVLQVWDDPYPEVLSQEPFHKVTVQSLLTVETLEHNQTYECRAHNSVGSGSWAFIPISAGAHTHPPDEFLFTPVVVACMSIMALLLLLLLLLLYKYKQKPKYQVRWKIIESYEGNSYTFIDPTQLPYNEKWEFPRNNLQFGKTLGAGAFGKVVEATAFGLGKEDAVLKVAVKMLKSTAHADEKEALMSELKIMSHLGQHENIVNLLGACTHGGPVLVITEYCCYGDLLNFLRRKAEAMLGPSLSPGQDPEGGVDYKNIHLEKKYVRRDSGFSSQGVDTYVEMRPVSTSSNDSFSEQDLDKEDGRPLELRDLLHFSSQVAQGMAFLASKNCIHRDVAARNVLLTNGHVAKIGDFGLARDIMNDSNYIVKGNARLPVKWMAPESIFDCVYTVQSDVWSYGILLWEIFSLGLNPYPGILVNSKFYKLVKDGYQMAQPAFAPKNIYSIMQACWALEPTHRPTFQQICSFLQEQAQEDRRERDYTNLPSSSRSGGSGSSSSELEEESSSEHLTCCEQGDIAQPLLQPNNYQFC
Assay [9] has the same target. To be noted: at 1 µM.
Assay [10] concerns the target Tyrosine-protein kinase Fyn (Homo sapiens) (UniProt P06241). As to conditions: at 0.1 µM.
Assay [11] shares this target. To be noted: at 1 µM.
The target in assay [12] is Tyrosine-protein kinase HCK (Homo sapiens) (UniProt P08631). To be noted: at 0.1 µM.
Sequence of Tyrosine-protein kinase HCK (Homo sapiens) (P08631 2-526 limits assumed): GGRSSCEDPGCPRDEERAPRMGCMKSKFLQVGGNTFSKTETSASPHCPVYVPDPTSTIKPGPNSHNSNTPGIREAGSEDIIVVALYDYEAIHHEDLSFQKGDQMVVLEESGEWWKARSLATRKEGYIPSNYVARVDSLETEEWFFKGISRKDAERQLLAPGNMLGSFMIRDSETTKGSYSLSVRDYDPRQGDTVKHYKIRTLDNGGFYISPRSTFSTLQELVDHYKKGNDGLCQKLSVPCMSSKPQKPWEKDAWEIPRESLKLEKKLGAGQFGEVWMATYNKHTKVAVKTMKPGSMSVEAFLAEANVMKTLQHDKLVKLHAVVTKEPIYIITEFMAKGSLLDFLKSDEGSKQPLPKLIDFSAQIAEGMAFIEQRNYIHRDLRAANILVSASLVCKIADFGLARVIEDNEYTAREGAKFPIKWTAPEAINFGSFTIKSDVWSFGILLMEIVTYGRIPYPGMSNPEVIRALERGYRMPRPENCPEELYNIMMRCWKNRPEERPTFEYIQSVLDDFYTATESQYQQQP
For assay [13] the target is unchanged. To be noted: at 1 µM.
In assay [14] the target is Insulin-like growth factor 1 receptor (Homo sapiens) (UniProt P08069). To be noted: at 0.1 µM.
The target is the same in assay [15]. To be noted: at 1 µM.
Assay [16] deals with Insulin receptor (Homo sapiens) (UniProt P06213). As to conditions: at 0.1 µM.
The target is the same in assay [17]. As to conditions: at 1 µM.
The target in assay [18] is Insulin receptor-related protein (Homo sapiens) (UniProt P14616). As to conditions: at 0.1 µM.
Sequence of Insulin receptor-related protein (Homo sapiens) (P14616 27-742 limits assumed): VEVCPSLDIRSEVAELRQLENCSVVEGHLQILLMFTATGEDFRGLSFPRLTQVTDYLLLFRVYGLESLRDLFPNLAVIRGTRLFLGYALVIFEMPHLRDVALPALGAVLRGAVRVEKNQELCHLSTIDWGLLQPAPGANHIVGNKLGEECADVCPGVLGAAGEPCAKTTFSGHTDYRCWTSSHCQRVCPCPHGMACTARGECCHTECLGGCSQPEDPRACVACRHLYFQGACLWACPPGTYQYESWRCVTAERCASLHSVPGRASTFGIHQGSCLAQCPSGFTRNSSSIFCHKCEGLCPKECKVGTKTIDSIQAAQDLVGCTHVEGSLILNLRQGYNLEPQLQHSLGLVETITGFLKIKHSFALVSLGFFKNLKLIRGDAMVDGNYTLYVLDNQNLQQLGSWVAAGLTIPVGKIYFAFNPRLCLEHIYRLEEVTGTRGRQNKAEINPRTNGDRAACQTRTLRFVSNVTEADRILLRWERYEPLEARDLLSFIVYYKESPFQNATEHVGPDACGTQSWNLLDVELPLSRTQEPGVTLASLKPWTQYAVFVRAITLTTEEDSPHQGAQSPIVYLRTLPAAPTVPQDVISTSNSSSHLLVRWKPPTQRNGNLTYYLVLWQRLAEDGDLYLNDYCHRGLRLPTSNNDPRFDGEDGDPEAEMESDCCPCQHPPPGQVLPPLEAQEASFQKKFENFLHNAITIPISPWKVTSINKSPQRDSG
Sequence of Insulin receptor-related protein (Homo sapiens) (P14616 747-1297 limits assumed): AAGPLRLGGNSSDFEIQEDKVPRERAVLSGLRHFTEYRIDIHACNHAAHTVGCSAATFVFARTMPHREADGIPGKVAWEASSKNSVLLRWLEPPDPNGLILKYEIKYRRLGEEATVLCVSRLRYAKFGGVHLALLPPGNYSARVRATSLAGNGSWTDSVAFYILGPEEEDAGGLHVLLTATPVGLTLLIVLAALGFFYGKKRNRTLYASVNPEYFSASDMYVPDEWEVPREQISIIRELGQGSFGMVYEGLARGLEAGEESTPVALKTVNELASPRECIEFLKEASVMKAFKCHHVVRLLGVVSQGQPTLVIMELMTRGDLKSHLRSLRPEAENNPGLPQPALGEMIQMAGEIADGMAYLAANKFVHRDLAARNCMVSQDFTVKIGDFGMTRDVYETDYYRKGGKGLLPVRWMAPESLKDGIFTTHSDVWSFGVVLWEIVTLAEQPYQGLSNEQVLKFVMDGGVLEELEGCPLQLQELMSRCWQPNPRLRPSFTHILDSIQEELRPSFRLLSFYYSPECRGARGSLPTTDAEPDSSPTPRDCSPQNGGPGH
The target is the same in assay [19]. To be noted: at 1 µM.
Assay [20] concerns the target T4, Tyrosine-protein kinase ITK/TSK (Homo sapiens) (UniProt Q08881).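 Note: mean percent inhibition of ITK from the GSK PKIS screen.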
T4 sequence (whole entry): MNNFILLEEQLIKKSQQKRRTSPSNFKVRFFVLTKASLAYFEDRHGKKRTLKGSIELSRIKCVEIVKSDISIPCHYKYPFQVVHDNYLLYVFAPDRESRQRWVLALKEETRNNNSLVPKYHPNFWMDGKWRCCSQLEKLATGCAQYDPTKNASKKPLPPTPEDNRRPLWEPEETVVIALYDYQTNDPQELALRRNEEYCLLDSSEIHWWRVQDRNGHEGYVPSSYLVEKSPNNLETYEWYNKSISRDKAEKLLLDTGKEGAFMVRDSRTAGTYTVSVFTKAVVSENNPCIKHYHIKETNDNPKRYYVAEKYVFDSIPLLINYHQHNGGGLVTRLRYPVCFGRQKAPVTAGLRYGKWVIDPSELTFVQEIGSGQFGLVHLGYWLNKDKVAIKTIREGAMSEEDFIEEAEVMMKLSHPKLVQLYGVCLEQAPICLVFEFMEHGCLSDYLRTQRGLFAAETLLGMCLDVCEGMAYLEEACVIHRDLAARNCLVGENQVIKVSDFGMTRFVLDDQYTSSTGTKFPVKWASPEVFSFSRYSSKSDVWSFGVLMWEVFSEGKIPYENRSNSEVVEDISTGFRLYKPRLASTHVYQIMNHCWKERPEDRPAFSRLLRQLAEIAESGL
As to conditions: at 0.1 µM.

Each structure is given as a SMILES string.

Sequence of Tyrosine-protein kinase Fyn (Homo sapiens) (P06241 2-537 limits assumed): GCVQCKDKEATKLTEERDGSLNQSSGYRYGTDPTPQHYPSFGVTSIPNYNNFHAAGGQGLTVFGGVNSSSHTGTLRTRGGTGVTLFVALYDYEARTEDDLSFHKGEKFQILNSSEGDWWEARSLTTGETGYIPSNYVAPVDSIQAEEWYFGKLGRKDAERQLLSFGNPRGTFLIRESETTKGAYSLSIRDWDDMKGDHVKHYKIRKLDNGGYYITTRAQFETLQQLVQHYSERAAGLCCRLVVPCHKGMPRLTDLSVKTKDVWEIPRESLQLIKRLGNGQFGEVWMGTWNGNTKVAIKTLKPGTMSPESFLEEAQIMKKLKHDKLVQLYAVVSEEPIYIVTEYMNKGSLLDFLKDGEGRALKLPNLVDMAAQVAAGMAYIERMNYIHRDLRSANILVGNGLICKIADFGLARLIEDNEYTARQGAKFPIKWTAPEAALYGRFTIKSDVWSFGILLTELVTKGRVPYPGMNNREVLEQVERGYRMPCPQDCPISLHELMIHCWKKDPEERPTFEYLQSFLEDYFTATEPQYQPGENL

For `COc1c(C(N)=O)cc(-c2ccc(Cl)cc2)cc1-c1ccc(S(N)(=O)=O)cc1`, the inhibition is 5.67% in [1]; 4.84% in assay [2]; 8.71% in [3]; 11.8% in assay [4]; 0.7% in assay [5]; 2.5% in assay [6]. Further, the inhibition in assay [7] worked out at 0.39%; in assay [8], 5.24%; in [9], 4.74%; in [10], 1.12%; in assay [11], 2.81%; in assay [12], 6.39%. Also, the inhibition in [13] was found to be 7.93%; in assay [14], 7.44%; in assay [15], 4.41%; in assay [16] it was 9.51%; in assay [17] it was 5.04%; in [18], 2.33%. For the same molecule, the inhibition in [19] is 3.46%; in assay [20], 2.02%.

In the case of `OCCCNc1nccc(-c2c(-c3ccc(F)cc3)nn3cc(C(F)(F)F)ccc23)n1`, the inhibition is 0.58% in [1]; 3.57% in assay [2]; 1.96% in [3]; 3.55% in assay [4]; 1.7% in [5]; -2.7% in assay [6]. The inhibition in assay [7] came out at 2.54%; in [8], 1.88%; in [9] it was 6.34%; in assay [10] it was 0.07%; in [11], 4.88%; in assay [12] it was 5.52%. In addition, the inhibition turned out to be 5.92% in assay [13]; 1.8% in assay [14]; 1.03% in [15]; 0.28% in assay [16]; 3.33% in [17]; 3.08% in assay [18]. The inhibition in [19] was found to be 1.53%; in [20], 1.09%.

For `CC(C)c1ccc(-c2cc(-c3c[nH]nc3-c3ccccn3)ccn2)cc1`, the inhibition in assay [1] worked out at 2.93%; in [2] it was 0.48%; in [3] it was 0.41%; in [4] it was 2.65%; in [5], 1.71%; in assay [6], 1.37%. Also, the inhibition was found to be 5.15% in [7]; 0.03% in [8]; 3.63% in assay [9]; 1.14% in assay [10]; 1.91% in assay [11]; 2.47% in assay [12]. The inhibition in assay [13] was 4.67%; in [14], 1%; in assay [15], 2.04%; in assay [16], -0.15%; in [17], 1.37%; in [18], -0.94%. For the same molecule, the figures for the inhibition in assay [19] and in assay [20] were -0.37% and 0.84%, respectively.

Regarding `COc1ccccc1-c1cc(/C=C2\C(=O)Nc3ncc(Br)cc32)cc(Br)c1O`, the inhibition in [1] is 3.53%; in assay [2], 4.19%; in assay [3] it was 9.04%; in assay [4], 12.7%; in assay [5] it was 4.73%; in assay [6], 1.8%. The inhibition in assay [7] turned out to be 4.28%; in [8], 3.88%; in assay [9], 7.16%; in assay [10] it was 5.35%; in [11] it was 26.3%; in assay [12], 7.67%. Moreover, the inhibition in assay [13] stood at 12.5%; in assay [14], 0.89%; in [15] it was 2.09%; in [16], 3.72%; in assay [17], 6.87%; in assay [18], 2.46%. Besides, the inhibition in [19] was 1.02%; in [20] it was 1.08%.

In general, inhibition refers to the drop in the measured response relative to a control, in per cent.
